High-throughput results deposited in PubChem by National Center for Advancing Translational Sciences (NCATS).
HT1080NT lethal = kills 2HG-producing HT-1080-NT fibrosarcoma cells; HT-1080-NT fibrosarcoma viability, CellTiter-Glo ATP luminescence, 48 h; Potency, µM (doses to about 46.1 µM), for the others: at the highest dose activity, negative = less viability, most hits filed as cytotoxic; 360,000 tested, 1.6% active;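 also: NT is the 2HG producing partner of a matched IDH1 knockdown line; 0% = DMSO-treated cells and -100% = media-only wells without cells; nearly all actives have a fitted effect of over 55% in size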
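HT-1080-NT fibrosarcoma cells (2HG-overproducing), 750 cells/well in RPMI with 5% FBS, dosed after 2 h and incubated 48 h at 37C. CellTiter-Glo luminescence normalized to DMSO and no-cell wells; concentration-response curves fitted and classed.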
SW480 rerep = DNA re-replication induction in SW480 cells. SW480 DNA re-replication, Hoechst DNA content imaging, 48 h. Potency, µM (titrated, usually from 46.1 µM), without a hit: at the top dose re-replication activation, hits mostly activators. 340,000 tested, 1.8% active. AID 624297; also: % of control where 0% means no effect; nearly all actives have a fitted effect of over 55% in size
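DNA re-replication was detected as more nuclei of elevated Hoechst intensity after 48 hr exposure to compound (23 nL pinned per well of 250 cells).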
MCF10A rereplic = DNA re-replication induction in MCF 10a cells; MCF 10A DNA re-replication, Hoechst nuclear intensity, 48 h; Potency, µM (doses to about 46.1 µM), for inactives: top-dose activity, positive = re-replication, most hits filed as activators; 350,000 tested, 2.9% active; AID 624296; also: % of control where 0% means no effect; nearly all actives have a fitted effect of over 50% in size
KB-3-1 tox = KB-3-1 parental cell cytotoxicity; KB-3-1 viability, CellTiter-Glo ATP luminescence, 72 h; Potency, µM (doses to about 46.1 µM), hits mostly cytotoxic; 400,000 tested, 1.4% active; AID 1347075; also: % is scaled to controls: 0 for no effect and ±100 for the full control effect; nearly all actives have a fitted effect of over 60% in size
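Multi-concentration cytotoxicity screen in KB-3-1 cells grown in DMEM lacking phenol red with 10% FBS. After 72 h at 37 °C with compound, ATP-dependent luminescence was recorded.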
KB-V1 MDR tox = kills drug-selected multidrug resistant KB-V1 cells | KB-V1 MDR cells viability, CellTiter-Glo, 72 h | AID 1347076 | Potency, µM (titrated, usually from 46.1 µM), hits mostly cytotoxic | 400,000 tested, 3.4% active; also: % is scaled to controls: 0 for no effect and ±100 for the full control effect; nearly all actives have a fitted effect of over 60% in size
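Compound-treated KB-V1 multidrug-resistant cells, 72 h, 37 degrees C; viability by CellTiter-Glo. Fitted qHTS curves give the values.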
HT1080 IDH1KD tx = HT-1080 IDH1 knockdown cell toxicity (counter line); HT-1080 IDH1 knockdown viability, ATP luminescence, 48 h; AID 686971; 360,000 tested, 2% active; Potency, µM (doses to about 46.1 µM), without a hit: at the highest dose activity, negative = toxicity, usual class: cytotoxic;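 also: 0% = DMSO wells and -100% = cell-free medium wells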
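Using the IDH1-knockdown HT-1080 line run in the same batch and compound series as the NT line, viability after 48 h at 37 °C was determined by CellTiter-Glo luminescence and expressed as % activity.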
* hit, by the source's call; i = inactive; ? = inconclusive; nt = not tested or not shown; [ ] = remark or other dose. The list is not random: actives were taken first. Their share in the collection is about 8%. Calls follow the shape of the dose curve; as a rule, active = well fitted curve in the direction sought with a large enough effect; inconclusive = small, poorly fitted or top-dose-only effect, or another doubt; inactive = no such curve, though single readings can be large; an effect the other way counts as inactive or inconclusive. Potency is read from the fitted curve at half-maximal effect.

SMILES | HT1080NT lethal | SW480 rerep | MCF10A rereplic | KB-3-1 tox | KB-V1 MDR tox | HT1080 IDH1KD tx
Cc1cc(=O)[nH]c(SCC(=O)Nc2nc3ccccc3s2)n1 | -7% | ? | 0.58µM* | i | ? | 0%
Cc1ccc(C)c(Sc2ccc(NC(=O)CCl)cc2)c1 | -16% | 26% | ? | 21µM* | ? | -19%
COc1cc(C(=O)Nc2ccc3c(c2)Cc2ccccc2-3)cc(OC)c1OC | -2% | -2% | 8.2µM* | i | i | -13%
NCCN(Cc1ccc(Cl)c(Cl)c1)c1ccc(Br)cn1 | 11µM* | nt | nt | nt | nt | 10µM*
CCOc1cc(C(=O)NCc2ccncc2)cc(OCC)c1OCC | 10% | -10% | 1% | i | 7.3µM* | 4%
COc1ccc(CCNC(=O)c2ccc(-n3c(C)cc4c3CCC(C)C4)cc2)cc1OC (stereo not drawn) | nt | nt | nt | i | i | nt
Cc1ccc(C(OCC(O)CNCc2ccc(F)cc2)c2ccccc2)cc1 (stereo not drawn) | -23% | 5.2µM* | 2.6µM* | ? | i | -15%
O=C(Nc1ccc(Cl)cc1)c1cccc(N2C(=O)C3C4CCC(C4)C3C2=O)c1 (stereo not drawn) | -6% | 14% | 56% | ? | 8.2µM* | -4%
CNc1ncnc2sc(-c3ccccc3)cc12 | -22% | 2% | 4% | ? | 9.2µM* | -17%
CCOc1cc(Br)cc(/C=C2\SC(=Nc3ccccc3)NC2=O)c1O | -9% | -1% | 8.2µM* | ? | ? | -17%
COc1ccc(-c2ccc(CCC(=O)O)n2-c2cc(OC)ccc2OC)cc1 | 23µM* | nt | nt | ? | ? | ?
CC(=O)Oc1c(Cl)cc(N(C(C)=O)S(=O)(=O)c2ccccc2)c2ccccc12 | ? | 6.5µM* | ? | ? | ? | ?
CC1Oc2ccccc2N(CC(=O)Nc2ccc3c(c2)OCCO3)C1=O (stereo not drawn) | 11% | -6% | -2% | i | 16µM* | -24%
O=C1CC(c2cc(F)ccc2F)c2cc3c(cc2N1)CCC3 (stereo not drawn) | 2.6µM* | ? | ? | 4.6µM* | i | 2.6µM*
c1cc(-c2cc3nc(NCC4CC4)ccn3n2)ccc1OCCN1CCOCC1 | 2% | nt | nt | i | i | 0%
O=C1NN(c2ccc(F)c(Cl)c2)C(=O)/C1=C\c1cccc(OC(=O)c2cccs2)c1 | ? | 0% | 15µM* | i | i | ?
CN1Cc2c(N3CCOCC3)nc3sc(C#N)c(N)c3c2CC1(C)C | 7% | -11% | 12% | i | i | 1%
Brc1cc(Br)c2nc(-c3ccc(N4CCOCC4)cc3)ccc2c1 | -10% | 8.2µM* | 9.2µM* | i | ? | -14%
COc1cccc(NC(=O)N2CCc3nc(Nc4cc(Cl)cc(Cl)c4)ncc3C2)c1 | ? | nt | nt | ? | i | -13%
C=CCSc1nnc(NC(=O)CSc2nc3ccccc3[nH]2)s1 | -15% | ? | 1% | i | i | -13%
CCCCn1c(SCC(=O)c2ccccc2)nc2c(sc3ccccc32)c1=O | nt | nt | nt | i | i | nt
CCn1c(CNC(=O)c2cccs2)nnc1SCC(=O)NCCc1ccccc1 | 3% | -10% | 11% | i | i | 5%
Cc1cccc(-n2c(N)c(-c3nc4ccccc4n3C)c3nc4ccccc4nc32)c1 | 3% | 5.8µM* | ? | i | i | -1%
N/C(Cc1ccccc1)=N\OC(=O)c1cccc2ccccc12 | ? | -321% | 15% | ? | i | 21µM*
CCCOc1ccc(Br)cc1CSC(=N)N | -28% | -13% | 7% | 8.2µM* | i | ?
SMILES | HT1080NT lethal | SW480 rerep | MCF10A rereplic | KB-3-1 tox | KB-V1 MDR tox | HT1080 IDH1KD tx
Cc1ccc(Cn2c(C)c(C(=O)NCC(C)C)sc2=O)cc1 | 3% | nt | nt | i | 13µM* | -1%
CCOC(=O)C1=C(CS(=O)(=O)c2c(C)cc(C)cc2C)NC(=O)NC1c1cccc(OC)c1 (stereo not drawn) | nt | nt | nt | i | i | nt
O=C(Cn1ncc2c([nH]c3ccccc32)c1=O)NCCCN1CCN(c2ccc(F)cc2)CC1 | nt | nt | nt | i | i | nt
COc1ccc(Nc2nc3c(S(=O)(=O)c4ccc(Br)cc4)nnn3c3ccsc23)c(OC)c1 | nt | nt | nt | i | i | nt
CCC(=O)N1CCc2cc(Br)cc(S(=O)(=O)CCC(=O)N3CCN(c4cc(C)ccc4C)CC3)c21 | nt | nt | nt | i | i | nt
CCc1ccc2c(c1)NC(=O)C2(C)Cc1ccc(F)cc1 (stereo not drawn) | ? | nt | nt | i | ? | ?
COCCCNC(=O)c1c[nH]c2ccc(S(=O)(=O)N3CCc4ccccc43)cc2c1=O | ? | -3% | -6% | ? | i | ?
COc1cccc(/C=N/Nc2cc(Cl)nc(C)n2)c1O | -6% | 0.29µM* | 7.3µM* | i | ? | -2%
CSc1ccc(CN(C)C(=O)COc2ccc(C(=O)c3ccccc3)cc2)cc1 | ? | ? | 13µM* | 21µM* | 9.2µM* | 12µM*
N#CC1=C(N)Oc2cc(N)ccc2C1c1cccc(F)c1 (stereo not drawn) | 2.9µM* | 12µM* | 13µM* | 5.2µM* | ? | 2.3µM*
Cc1ccc2nc(-c3ccccc3)c(Cc3cccc(Cl)c3)n2c1 | ? | nt | nt | i | i | ?
O=C1NCc2c1c1c3ccccc3[nH]c1c1[nH]c3ccccc3c21 | nt | nt | nt | ? | i | nt
O=C(c1cccc(Cl)c1)N1CCN(c2ccccn2)CC1 | 26% | 0% | 5% | i | i | 12%
Cc1ccccc1OCC(=O)Nc1cc(C)c(O)c(-c2nc3ccccc3o2)c1 | nt | nt | nt | i | i | nt
Cc1cccc(NC(=S)/N=C(\N)Nc2nc(C)c3ccc(C)cc3n2)c1 | -27% | 7.3µM* | ? | i | i | ?
COc1ccccc1/C=C/c1nc2ccccc2[nH]1 | nt | nt | nt | i | i | nt
CCc1ccc(CNC(=O)c2ccc(-n3c(C)cc4c3CCC(C)C4)cc2)cc1 (stereo not drawn) | nt | nt | nt | i | i | nt
Cc1sc(NC(=O)/C=C/c2ccc3c(c2)OCO3)nc1-c1ccccc1 | -10% | 6% | ? | 1.3µM* | 2.9µM* | ?
Cc1cccc(NC(=O)[C@@H](CC(C)C)NC(=O)[C@@H]2Cc3ccccc3CN2)c1 | 11% | 6% | -3% | i | i | -8%
COc1ccc(-n2cc(CNCCc3nc(C)cc(C)n3)c(-c3ccccc3Cl)n2)cc1 | 16µM* | -1% | ? | i | ? | 16µM*
Cc1ccc(NC(=O)c2c(C)oc3ccc(O)c(CN4CCCC4)c23)c(C)c1 | nt | nt | nt | i | i | nt
CCCS(=O)(=O)Nc1ccc(Nc2c3ccccc3nc3ccccc23)c(OC)c1 | -9% | 7.3µM* | 21% | ? | 23µM* | ?
CCOC(=O)C1=C(C)Nc2nnnn2C1c1ccccc1Cl (stereo not drawn) | -2% | -4% | -2% | i | i | -15%
CNC(=O)c1ccc(Nc2nnc(-c3ccc(C)c(S(=O)(=O)NC(C)(C)C)c3)c3ccccc23)cc1 | nt | nt | nt | i | i | nt
CC(C)c1ccc(Nc2ncc3c(n2)CCN(C(=O)Nc2ccc(F)c(Cl)c2)C3)cc1 | ? | nt | nt | ? | 18µM* | ?
Cn1c(=O)n(C)c2cc(N3CCCCC3)c(NC(=O)c3ccc(C(C)(C)C)cc3)cc21 | nt | nt | nt | i | ? | nt
